# Experimental data as given in PubChem BioAssay (Tox21).
# Inconclusive results are not listed. Where a call stands in place of a potency, no number is given. Where a structure was tested more than once in an assay, its records may differ in their call. Calls of active or inactive are those of the source. The call rests on the fitted dose curve; in most records, active means well fitted cell-killing curve with a large enough effect in the repeat runs; inconclusive means weak or mixed curves, or effect the other way; inactive means no such curve, though single readings can be large or run the other way.
# Experiment: qHTS assay to identify small molecule antagonists of the sonic hedgehog signaling (Shh) pathway - cell viability counter screen (AID 1259367); further: nearly all actives have a fitted effect of over 55% in size
# Details: NIH/3T3 Gli1-Luc viability, CellTiter-Fluor, 24 h; series mostly up to 42.5 µM
# From the text: National Center for Advancing Translational Sciences [NCATS]
# NIH Chemical Genomics Center [NCGC]
# U.S. Environmental Protection Agency [EPA]
# National Institutes of Environmental Health Sciences [NIEHS]
# National Toxicology Program [NTP]
# U.S. Food and Drug Administration [FDA]
# The sonic hedgehog (Shh) pathway is essential for normal embryonic development. Dysregulation of the Shh pathway can cause severe developmental defects in organs. Therefore chemicals that interfere with the pathway are potential developmental toxicants. A cell line designated 3T3Gli1-Luc (DMB/OARSA/CFSAN/FDA, Laurel, MD), a NIH/3T3 derived clone containing stably integrated Gli1-Luc reporter is used to detect chemical interference of the Shh pathway, by changes in the expression of the firefly Luc gene under the control of the Gli1 transcriptional response element. This cell line was used to screen Tox21 libraries for identifying and prioritizing the potential developmental toxicants that interfere Shh pathway. Conditioned medium-stimulated mode was used to screen for chemicals inhibiting Shh signaling. The cytotoxicity of the compounds was tested in parallel by measuring the cell viability using CellTiter-Fluor assay system (Promega, Madison, WI) in the same wells.
# Tox21 Assay Protocol Summary:
# 3T3 Gli1-Luc cells were dispensed at 2,000 per well in 5uL of culture medium into white solid bottom 1536-well plates (Greiner Bio-One, Monroe, NC) using a Multidrop Combi (Thermo Scientific, Waltham, MA) dispenser. The assay plates were incubated at 37 C and 5% CO2 for 4hr, and then 23nL of compounds dissolved in DMSO and positive control were transferred using a Pintool station (Wako, San Diego, CA). The compound transfer was followed by the addition of 1ul conditioned medium or assay buffer using two separate tips of Flying Reagent Dispenser (FRD, Aurora Discovery, San Diego, CA). The assay plates were incubated at 37C and 5% CO2 for 24hr. For viability read, after 23hr of compound treatment, 1uL of CellTiter-Fluor reagent (Promega Corporation, Madison, WI) was added to each well of the assay plates using Flying Reagent Dispenser (FRD, Aurora Discovery, San Diego, CA) and incubated the assay plates at 37C for 1hr. The fluorescence signal was quantified using a ViewLux plate reader (Perkin Elmer, Shelton, CT).
# Potency means the concentration at half of the fitted maximal effect.
row,Compound,Potency
1,CN(C)CCCSc1ccccc1NC(=O)/C=C/c1ccccc1,inactive
2,O=C(O)CNC(=O)c1ccc([N+](=O)[O-])cc1,inactive
3,O=c1[nH]c(=O)n([C@H]2C[C@H](O)[C@@H](CO)O2)cc1I,inactive
4,CC(C(=O)O)c1ccc(CC2CCCC2=O)cc1 (stereo not given),inactive
5,CCN(Cc1ccncc1)C(=O)C(CO)c1ccccc1 (stereo not given),inactive
6,CCCCCOC(=O)CCCCC,inactive
7,Cc1sccc1Br,inactive
8,Nc1cc(=O)[nH]c(N)n1,inactive
9,COC(=O)NN,inactive
10,Cc1nc2c([nH]1)c(=O)n(C)c(=O)n2Cc1ccco1,inactive
11,CCC=O,inactive
12,C=C(C)CS(=O)(=O)O,inactive
13,COC(=O)c1cc(C(=O)OC)cc(S(=O)(=O)O)c1,inactive
14,CC[N+](C)(C)c1cccc(O)c1,inactive
15,Nc1ccc(S(=O)(=O)Nc2ccnn2-c2ccccc2)cc1,inactive
16,OC[C@]1(O)OC[C@@H](O)[C@H](O)[C@@H]1O,inactive
17,Cc1c(O)cccc1O,inactive
18,CN(C(=O)c1c(O)c2ccccc2n(C)c1=O)c1ccccc1,inactive
19,CCCCC/C=C\CCC=O,inactive
20,O=C(O)Cc1ccc(CCNS(=O)(=O)c2ccc(Cl)cc2)cc1,inactive

row,Compound,Potency
1,Cc1cc(O)cc2c1O[C@](C)(CCC[C@H](C)CCC[C@H](C)CCCC(C)C)CC2,inactive
2,Nc1c[n+](N2CCOCC2)no1,inactive
3,CN(C)CCCNCCCN(C)C,inactive
4,CCOC(=O)[C@H](CCc1ccccc1)N[C@@H](C)C(=O)N1[C@H](C(=O)O)C[C@@H]2CCC[C@@H]21,inactive
5,COC(=O)c1c(Cl)c(Cl)c(C(=O)OC)c(Cl)c1Cl,inactive
6,CC(=O)CC(C)C,inactive
7,CO[C@]12C[C@@H](COC(=O)c3cncc(Br)c3)CN(C)[C@@H]1Cc1cn(C)c3cccc2c13,inactive
8,OC(CCN1CCCCC1)(c1ccccc1)C1CC2C=CC1C2 (stereo not given),inactive
9,CCS(=O)(=O)c1ccc(OC)c(C(=O)OC)c1,inactive
10,CC(C)(C)NCCNC(C)(C)C,inactive
11,COC(=O)C1=C(C)NC(C)=C(C(=O)OC)C1c1ccccc1[N+](=O)[O-],30.7 µM (active) and inactive
12,CCC(=O)OC(C)c1ccccc1 (stereo not given),inactive
13,CC(C)c1cc2c(cc1S(=O)(=O)O)[C@@]1(C)CCC[C@@](C)(C(=O)O)[C@@H]1CC2,inactive
14,NC(=O)COCCN1CCN(C(c2ccccc2)c2ccc(Cl)cc2)CC1 (stereo not given),inactive
15,N=C(N)c1ccccc1,inactive
16,O=C(c1ccccc1)C1CCCCC1,inactive
17,CCCCOCCOCCOCc1cc2c(cc1CCC)OCO2,inactive
18,O=c1cc(CO)occ1O,inactive
19,NC(=O)Nc1ccccc1,inactive
20,CCCCCCCCCCCC,inactive
